Most compounds without a hit are left out; they make up all but 4.1% or so of the library.
hgDAF12 agonist – activates the H. glycines DAF-12 receptor ligand-binding domain; HEK293 GAL4-hgDAF12 UAS-luciferase reporter, agonist luminescence; normalized to butyrate control; activation, % at 6.8 µM; 1.8% of 370,000 active; AID 687014;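 active means activation above a cutoff set at the mean of all screened compounds plus 3 SD, cut at about 10% in these data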;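 further: 0% = DMSO wells and 100% = sodium butyrate wells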
hcDAF-12 act – H. contortus DAF-12 activation, primary screen; HEK293 hcDAF-12 lit1-tk-luc reporter, luminescence; 0% DMSO, 100% Δ7-dafachronic acid; activation, % at 6.8 µM; 1.4% of 370,000 active; AID 652067;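 active means activation above the mean of all tested compounds plus 3 SD, cut at about 5.5% in these data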;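 further: 100% = response to 3 µM Δ7-dafachronic acid high control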
ssDAF-12 act – S. stercoralis DAF-12 activation, primary screen. HEK293 ssDAF-12/GRIP1 lit1-tk-luc reporter, luminescence; % of 3 µM dafachronic acid response. activation, % at 6.8 µM. 1% of 370,000 active;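 active means activation above the mean over all tested compounds plus 3 SD, cut at about 0.9% in these data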;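 further: 0% = DMSO-only wells and 100% = 3 µM delta7-dafachronic acid wells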
DAX1 inh-1 – inhibitors of human orphan nuclear receptor DAX1 (NR0B1); 0.99% of 340,000 active; inhibition, % at 6.75 µM; P51843; HEK293 Gal4-DAX1 luciferase reporter, luminescence; AID 504766;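 active means inhibition above the mean over all tested compounds plus 3 SD, cut at about 4.2% in these data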;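 further: 0% = DAX1-transfected cells with DMSO and 100% = empty-vector control cells with DMSO; inhibition shows as a rise in luminescence from relieved DAX1 repression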
Target sequence (P51843 207-470 limits assumed): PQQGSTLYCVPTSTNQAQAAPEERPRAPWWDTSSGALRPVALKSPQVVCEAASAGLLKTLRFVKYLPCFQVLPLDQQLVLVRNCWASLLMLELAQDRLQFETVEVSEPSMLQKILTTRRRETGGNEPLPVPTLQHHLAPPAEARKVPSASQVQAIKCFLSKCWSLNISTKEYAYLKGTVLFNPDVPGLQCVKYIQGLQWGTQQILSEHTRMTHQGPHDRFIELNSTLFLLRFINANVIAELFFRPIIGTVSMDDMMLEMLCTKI
DAX1 inh-2 – DAX1 (NR0B1) inhibition, primary screen | HEK293T StAR-luciferase reporter, SF-1/DAX-1 repression relief | inhibition, % at 6.8 µM | 1.1% of 370,000 active | AID 652010;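 active means inhibition above the mean over all tested compounds plus 3 SD, cut at about 3.6% in these data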;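 further: 0% = DAX-1 cells with DMSO and 100% = cells lacking DAX-1 with DMSO; higher inhibition means more luminescence from relief of DAX-1 repression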
hgDAF12 ag – hgDAF-12 agonism, confirmation assay; shares compounds with hgDAF12 agonist; HEK293 GAL4-hgDAF12 luciferase reporter, agonist mode; percent of butyrate response; activation, % at 6.8 µM; 80% of 3,300 active; AID 743050;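 active means mean activation over triplicate wells above the hit cutoff derived from the earlier primary screen, cut at about 11% in these data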;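 further: 0% = DMSO low control and 100% = 2 mM sodium butyrate high control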
LXR ag 2 – LXR-beta agonism as DAF-12 counter-screen | activation, % at 6.8 µM | AID 743051 | HEK293 Gal4-LXR luciferase reporter, 24 h | 3,300 tested, under 10 active | shares compounds with hgDAF12 agonist;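 active means mean activation of the triplicate above a set limit carried over from the primary screen, none filed active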
Target sequence (P55055 whole entry, looked up, the tested form may be a part): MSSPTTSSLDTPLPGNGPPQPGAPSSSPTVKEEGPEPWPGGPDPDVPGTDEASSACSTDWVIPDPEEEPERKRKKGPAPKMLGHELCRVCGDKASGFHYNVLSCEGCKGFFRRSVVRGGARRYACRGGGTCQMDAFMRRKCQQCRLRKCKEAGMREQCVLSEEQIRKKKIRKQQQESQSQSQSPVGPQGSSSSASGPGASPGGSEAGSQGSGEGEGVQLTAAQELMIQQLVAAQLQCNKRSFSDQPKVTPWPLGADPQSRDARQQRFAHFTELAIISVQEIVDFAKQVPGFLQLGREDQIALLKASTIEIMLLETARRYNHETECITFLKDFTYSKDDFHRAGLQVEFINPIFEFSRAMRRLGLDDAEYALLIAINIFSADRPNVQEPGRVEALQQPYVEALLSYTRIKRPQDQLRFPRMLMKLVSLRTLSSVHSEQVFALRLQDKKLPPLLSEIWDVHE
* marks the source's active call; other numbers are inactive results; nt = not tested or not shown.

SMILES	hgDAF12 agonist	hcDAF-12 act	ssDAF-12 act	DAX1 inh-1	DAX1 inh-2	hgDAF12 ag	LXR ag 2
Cc1ccc(OC(=O)c2ccc3nc(C)sc3c2)cc1	14.9*	1.4	0.4	nt	3.0	16.6*	0.8
CN(C)c1cccc2cccc(N(C)C)c12	-1.0	-1.3	0.0	-1.0	-0.5	nt	nt
c1ccc(-n2nc3c(ccc4cnnc43)[nH]2)cc1	18.8*	5.7*	0.9	1.3	2.0	12.3*	0.6
Cc1cc2nc(C3CCCCC3)c(Cc3ccsc3)n2c(C)c1Br	1.6	1.3	-0.8	nt	-1.6	nt	nt
COCCNC(=O)c1cc(-c2cccs2)on1	37.0*	1.5	-0.1	3.9	1.2	28.1*	0.4
O=C(Nc1cccc(O)c1)c1ccc(C(F)(F)F)cc1	13.6*	3.6	0.3	1.7	2.1	13.3*	0.7
O=C(C1CCCCC1C(=O)N1CCCCC1)N1CCCCC1 (stereo unspecified)	2.9	-0.8	-0.8	1.1	-0.9	nt	nt
Nc1ccn(C2C=CC(CO)O2)c(=O)n1 (stereo unspecified)	-2.9	0.2	-0.7	nt	-0.2	nt	nt
Oc1ccc(/C=N/NC(=S)Nc2cccnc2)cc1	14.9*	4.5	-0.1	1.0	3.4	11.5*	0.5
O=C(N/N=C/c1ccccn1)c1cc(-c2ccc3ccccc3c2)n[nH]1	22.4*	4.6	0.2	1.4	3.3	0.5	0.1
Clc1ccc(Cn2c(/C=C/c3ccco3)nc3ccccc32)cc1	-0.2	0.6	-1.0	1.8	-0.3	nt	nt
CC(C)C(=O)OCC(=O)Nc1ccc(N=Nc2ccccc2)cc1	15.6*	1.8	-1.2	3.0	2.9	16.6*	0.8
COC(=O)c1c(NC(C)=O)sc(C(=O)Nc2ccccc2)c1C	7.0	0.1	-1.5	1.4	2.3	nt	nt
O=C(Nc1ccc2c(c1)OCCO2)NC12CC3CC(CC(C3)C1)C2	14.0*	4.0	-0.6	1.2	1.5	16.7*	0.7
COCC1CN(CCc2ccc(F)cc2)S(=O)(=O)c2c(OCCN3C(=O)[C@@H]4[C@H](C3=O)[C@@H]3C=C[C@H]4C3)cccc2O1 (stereo partly specified)	-4.9	-0.7	-1.7	nt	-4.0	nt	nt
CCC(=O)Nc1ccc(NC(=O)c2ccco2)c(OC)c1	4.5	-0.8	-0.9	1.9	0.8	nt	nt
O=C(NCc1ccccc1)c1noc2c1CCCCC2	15.5*	2.4	0.1	1.9	2.6	13.0*	0.5
CCOCC(=O)Nc1ccc([N+](=O)[O-])cc1Cl	-0.9	-1.3	-1.1	nt	-1.6	nt	nt
Cc1ccc(NC(=O)c2ccc3nsnc3c2)c(Cl)c1	14.0*	5.8*	1.1*	2.6	1.7	15.3*	0.8
CN1/C(=C\C(=O)c2cccnc2)Sc2ccccc21	17.6*	2.0	-0.7	1.4	3.3	11.5*	0.6
O=C(NCCc1ccccc1)c1cccc(NC(=O)C2CC2)c1	17.2*	4.0	0.4	1.6	3.5	13.4*	0.4
CN1CCCC1CCNc1ccc2c(=O)c3ccccc3oc2c1 (stereo unspecified)	14.2*	2.2	-0.1	2.9	1.8	15.2*	0.6
Cc1ccc(-c2cc(C(=O)N/N=C/c3c[nH]c4ccccc34)[nH]n2)cc1	14.5*	-0.2	-1.1	-1.6	-1.8	6.3	0.1
COC(=O)C1C(=O)c2c([nH]c(C(=O)OC3CCCCC3)c2C)CC1C (stereo unspecified)	14.9*	1.2	0.2	5.3*	2.5	11.9*	0.5
Cc1nc2cc(C(=O)O)ccc2s1	14.9*	2.6	0.3	1.2	2.0	16.5*	0.6
SMILES	hgDAF12 agonist	hcDAF-12 act	ssDAF-12 act	DAX1 inh-1	DAX1 inh-2	hgDAF12 ag	LXR ag 2
Cc1cc(OC[C@@H](O)CN2CCC(C(O)(c3ccccc3)c3ccccc3)CC2)ccc1Br	-2.2	-0.4	-1.0	nt	-0.7	nt	nt
Cc1c(C(=O)Nc2ccc(Cl)cc2)c2ccccn2c1C(=O)c1ccc(F)cc1	0.0	0.9	-0.7	-0.2	1.0	nt	nt
Nn1c(Cc2cccc3ccccc23)nnc1SCc1ccccc1	3.8	-2.6	-1.1	-0.4	0.0	nt	nt
COc1ccccc1C(=O)N1CCN(C(=O)[C@@H](Cc2ccccc2)NC(=O)[C@H]2O[C@@H](n3cnc(C(N)=O)n3)[C@H](O)[C@@H]2O)CC1	-2.0	-1.3	-0.8	nt	0.5	nt	nt
Cc1ccc(CN2CCCCC(NC(=O)Nc3ccccc3F)C2=O)cc1 (stereo unspecified)	0.3	-2.0	-1.5	nt	-1.2	nt	nt
Cc1cc(=O)n2c(nc3ccccc32)s1	9.2	-0.1	-0.2	1.1	1.3	nt	nt
CCCn1cc(NC(=O)c2cc(-c3ccccc3)on2)cn1	21.7*	0.2	-0.7	3.3	-0.2	20.3*	0.2
CCN(CC)C(=O)CC[C@H]1CC[C@]2(CCCN(S(=O)(=O)C3CCCCC3)C2)O1	0.7	-2.1	-0.8	nt	-1.0	nt	nt
Cc1ccc(NC(=O)c2noc3c2CCC3)cc1C	18.8*	5.5	0.8	4.1	4.2*	19.1*	0.9
COc1ccccc1-c1cc(C(=O)N2CCN(c3ccc(F)cc3)CC2)no1	1.7	-1.2	-0.7	-0.4	0.4	nt	nt
Cn1nnnc1SCC(=O)Nc1nc2c(s1)CCCC2	13.3*	6.4*	-0.1	1.1	3.7*	16.4*	0.7
CCCCCN(C(=O)CCC(=O)OCC(=O)N(C)C1CCCCC1)c1c(N)n(CCCC)c(=O)[nH]c1=O	14.3*	-1.2	-1.2	-1.3	1.1	-2.2	0.0
CCn1c(/C=C/c2ccc(O)c(O)c2)nc2ccccc2c1=O	-2.5	-1.4	-1.6	1.3	-0.9	nt	nt
COc1ccc(C(=O)NC(=S)N2CCC(C)CC2)cc1Br	31.7*	0.2	-0.6	1.2	0.7	-1.1	0.0
CN1C(=O)C(=O)N2C(=C[C@]3(c4c[nH]c5ccccc45)c4ccccc4N[C@H]23)C1=O	1.6	4.0	0.0	nt	nt	nt	nt
COCCCNC(=S)NNC(=O)c1ccc2c(c1)OCO2	0.6	1.5	-1.2	0.3	-0.3	nt	nt
COc1cccc(-n2cc(-c3ccc(F)cc3)[nH]c2=S)c1	19.6*	5.6*	-0.3	2.9	1.1	12.0*	0.7
CC(NC(=O)Nc1ccc(Cl)cc1)c1ccc2c(c1)OCO2 (stereo unspecified)	-6.3	-4.3	-1.6	-1.0	-0.1	nt	nt
Cc1ccc2c(c1)c1c3n2CCN(CC(N)=O)C3CCC1 (stereo unspecified)	1.0	0.3	-0.8	0.2	-0.1	nt	nt
Cc1cccc(C)c1NC(=O)NC1(C(=O)NCCN2CCOCC2)CCCCC1	-1.1	-0.4	-1.4	-0.2	-0.5	nt	nt
CN1CCN(c2ccc3c(c2)Oc2ccccc2CN(Cc2cn(Cc4ccccc4C(F)(F)F)nn2)S3(=O)=O)CC1	-0.3	-0.9	-0.3	nt	-0.9	nt	nt
Cc1cc(C(=O)CSc2nnnn2C)c(C)n1-c1cccc(F)c1	13.6*	3.0	-0.6	1.9	2.3	14.8*	0.9
COCCCN1C(=O)[C@H](CC(=O)NCc2cccc(C(F)(F)F)c2)[C@]2(C(=O)OC)CCCCC=C12	-0.4	-1.5	-1.5	nt	-0.7	nt	nt
